Assay results published in the supplement of paper PMC11417369.
In all, about 25,000 sequences were measured (“ln(normalized median fluorescence intensity)”: median about 9.7, highest 2% from about 11 on). The sample as a whole holds a higher share of the highest values than the screen did.

tested on: PfAP2-HC AP2 domain (GST-tagged); test: gcPBM binding intensity (ln(normalized median fluorescence intensity)); higher = stronger DNA binding
How it was run: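 GST-tagged P. falciparum DNA-binding domains produced in E. coli were incubated for 1 h on an Agilent 4 × 180k array of primer-extended double-stranded 36-bp intergenic genomic probes with negative controls. Binding intensity is the highest Masliner-normalised natural-log median intensity across replicate spots of either probe orientation, with bound protein detected by Alexa488 anti-GST antibody at 488 nm.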

| Sequence | gcPBM binding intensity (ln) |
| --- | --- |
| TTTTACTTAAGACACACACACACAAAAAAAAAAAAA [CACACA_site6573] | 10.8 |
| CTAAAACAATAAATCACACATACATAGGATAATATA [CACACA_site4247] | 9.81 |
| AAATAAAAAGGGTGCACACAAAAATATATATATATA [CACACA_site1728] | 9.94 |
| ATGTTATAATTTAGTGTGCACATATTAAGAGGAACA | 10.1 |
| TATAAGAGAATATATACACACAAAAATAAATACAGT [CACACA_site5000] | 10.9 |
| TCATCCACATATTGTAGTACAAGATAATTGTTTATT [XGTACX_site1634] | 9.63 |
| AAGAAAAAAAAAAAAACACACATATATATATATATA [CACACA_site2027] | 10.2 |
| ATATATAACGTGCACACACACATTTACGTATGAATA [CACACA_site6948] | 10 |
| CACACGCACGAACACACACACACACGCGCACATATA [CACACA_site6304] | 11 |
| GTAGAGCATAATAAAACACACACATACATACATATA [CACACA_site8217] | 10.4 |
| CACGCACGCACATACACACACATACACATATAAATA [CACACA_site6907] | 10.1 |
| TACATCTGTAATGTGTGTACATATATGTATATATTT [XGTACX_site1805] | 9.87 |
| AGTATACATATATATACACACATATATATATATATA [CACACA_site300] | 9.8 |
| TATAAATACAGATACACACACACACCGATATATATA [CACACA_site5271] | 10.4 |
| CACATATATACACATACACACACACCCATACACCCA [CACACA_site8505] | 11 |
| CATACACCCGGACACACACACACACCCATATATAAT [CACACA_site4494] | 10.5 |
| TATACCTATAGACACACACACATATAGATTTATATA [CACACA_site7124] | 11.1 |
| TTAAACTTGAAACACACACACACACCGATATAAAAA [CACACA_site4578] | 10.5 |
| AAAACACCCAAACACACACACACATATATATATATA [CACACA_site9119] | 10.8 |
| ATAATCCTTAAACACACACACACACTAATAAATAAA [CACACA_site8052] | 10.8 |
| TAACAATATCTAGATACACACACATATCTCTCAATC [CACACA_site8122] | 10.4 |
| TAAAGGCAAACAAACACACACACATATATACATATA [CACACA_site2123] | 11.1 |

| Sequence | gcPBM binding intensity (ln) |
| --- | --- |
| AAATAATATATTCCTTGTACTTATTTCAATGAATTC [XGTACX_site7719] | 9.64 |
| AATTCACATGTGAACTAAAAGAATATTATATATATA [CACACA_negctrl_site1632] | 9.55 |
| AGCATTTTAAAAGAAAAAAAAAAAAAAAAAAAAATA [GTGCAC_negctrl_site723] | 9.17 |
| CATATACTCGGACACACACACACACCGACAAAAAAA [CACACA_site4433] | 11.1 |
| TTATGATGGTCTTTATAAGGGCACATTAAATTCGGC [TGCATGCA_negctrl_site166] | 9.35 |
| AAGGATATAACATACACACACACACCCATATATATA [CACACA_site4142] | 11.1 |
| CATAAAATATAAAACACACACACATATATATATATA [CACACA_site223] | 10.7 |
| AGAGAGAAAGCTATAACATGCAACAATTTTTAGAAA [TGCATGCA_site95] | 9.63 |
| TATCATATATTATATGCACACATGTTTTTCAAGAAT [CACACA_site1892] | 9.74 |
| AAAAAAAAAAAAAACATACACACAAATATATACATA [CACACA_site4010] | 10 |
| CACAGACACGGACACACACACATATATAATATATAT [CACACA_site4495] | 10.8 |
| AACACGCGCGGACACACACACACACCCACATATATA [CACACA_site5252] | 11.3 |
| CATACAGATATATATACACACATACAGATAAATACA [CACACA_site4592] | 9.95 |
| ATTGCATTTGTAGATAATACAATATGGATTGTTATA [CACACA_negctrl_site1749] | 9.44 |
| ATAAAATGGGCAAACACACACAAAAAAAAGATATAT [CACACA_site1648] | 10.3 |
| TCATAGTAGAAACACACACACACACCCATATATATA [CACACA_site1737] | 11.3 |
| ATATTTACCATTGTATGTACATATATAAAATATATC [XGTACX_site3237] | 9.69 |
| ACTTGACACGGACACACACACATATATAAAAAAAAA [CACACA_site4576] | 10.5 |
| TATACGCATATATAAACACACAAAAAAAAAAAAAAA [CACACA_site2026] | 9.43 |
| ACATAATTAACAAATACACACACACCCACCCACAAA [CACACA_site8069] | 10.7 |
| TATATATATGGACACACACACATATAAATAAATAAA [CACACA_site4406] | 10.7 |
| AAAAAAAAAAAAAAAACACACACATATATATAATAT [CACACA_site9038] | 10.3 |

| Sequence | gcPBM binding intensity (ln) |
| --- | --- |
| GCTTGGATATATTAATGTACTTATATATTATGTTGT [XGTACX_site3768] | 9.82 |
| GGATTTATTATATATACACACATACATATATATATA [CACACA_site8669] | 9.88 |
| AAACCAAGGCACAATAATTAAATAAATAAAATCATG [GTGCAC_negctrl_site574] | 9.58 |
| CACGCGCCCGGACACACACACACACCCATATATATA [CACACA_site5251] | 11.3 |
| TACATTCGGAGTAAAAAAAAATTTATACAATTACTT [XGTACX_negctrl_site29] | 9.44 |
| TATAATTTAAAATACACACACATATATATAATATAT [CACACA_site2000] | 10.1 |
| TTATTAAGTAAATCACATTTAATTTTTTTTTTTTTT [CACACA_negctrl_site1280] | 9.27 |
| TATTCTAATATATGCATACACACAAATGTGAATATA [CACACA_site2143] | 9.66 |
| AGTAAGAGGCATTAAGCATGCATATTATTATAAGCA [TGCATGCA_site237] | 9.85 |
| ATATTAATTATAACTTGTACGTAAAAGGAAAACAAT [XGTACX_site3269] | 9.76 |
| AAAAAAAAAAAACACACACACACACCCAAATATATA [CACACA_site150] | 10.6 |
| ATTTTAATATAAAATACACACTACTATTATAAATAT [CACACA_site4917] | 9.64 |
| TATAGCAAAAAATTTACACACATGTTTTTTCTATAC [CACACA_site325] | 9.9 |
| AAAAAATCACGACACACACACACACTAAAAAAAAAA [CACACA_site6792] | 11.3 |
| AAAACACGCGGACACACACACACACCCACCCATATA [CACACA_site8688] | 11.6 |
| GTAGAGAAAAAAATGTGGACACAAAAAATAAAAAGG [XGTACX_site4058] | 9.79 |
| TAAATAAATAAAAAAACACACATATATATATATATA [CACACA_site4029] | 10 |
| AAAATATATATAACTTGTACATATACATACGTATAT [XGTACX_site4570] | 9.77 |
| TATTATTTTTCATATGCATGCAAAAATAAAAAAATA [TGCATGCA_site350] | 9.31 |
| AAAAAAAAAAAAAAAACACACATACACCCCCACCCA [CACACA_site9117] | 10.2 |
| ATAGTATACGGACACACACACACACCGATATATATA [CACACA_site5032] | 11.2 |
| AAGTAAAAAAATAGCACACACACAAAAACACAGACA [CACACA_site4839] | 10.7 |

| Sequence | gcPBM binding intensity (ln) |
| --- | --- |
| TATAAAATACTGTATCGATGGGGGAGGGCGCAGGGG [TGCATGCA_negctrl_site250] | 10.9 |
| GGTGATAATAAGCATACACACACACCCAAAAAAAAA [CACACA_site8137] | 10.2 |
| AAAAAAAAAAAAAAAACACACACATATATATATATA [CACACA_site8571] | 9.9 |
| ACCCATTTAACAAAATGTACATTATTATAATTACTT [XGTACX_site7105] | 9.72 |
| TTTATTAAGAAACACACACACACACCCAAAATAAAA [CACACA_site242] | 10.5 |
| TATAATAAATCAAATGCACACACACTAATAAAAAAA [CACACA_site7937] | 11.3 |
| AACAATCAAATAGACACACACACACCCAAACATAAA [CACACA_site2757] | 10.6 |
| CAATTTTACTCATAAACACACATATAGATGTTATTA [CACACA_site7474] | 9.6 |
| AAATAGCCAAAAATCATGCACACCTAAAAAAAAAAA [CACACA_site2572] | 9.77 |
| ATACATATTCTTATTTGTACTTATTATAAAATGGTC [XGTACX_site6584] | 9.56 |
| TGTATTTATTAATGTACACACATGCGTATGTTCGTT [CACACA_site5892] | 9.96 |
| GTATGTATAATATACACACTCACAAGCATTCAAATA [CACACA_site267] | 9.76 |
| ACCGTGGGAGGACACACACACACACGCACATATATA [CACACA_site6289] | 11.1 |
| TATTAAACGAAACACACACACACACCCATATATAAA [CACACA_site759] | 11.5 |
| AAAAAACACAGACATACACACAAAAAGGTTATAAAT [CACACA_site4222] | 10.2 |
| CAAAAAAACAAACACACACACACACCCATATATATA [CACACA_site3653] | 11.5 |
| TATTTATTGTGATACTTATATTACTTAATGATTAAA [CACACA_negctrl_site676] | 9.41 |
| GTATTACAACGACACACACACCTATATATCATAGTA [CACACA_site7877] | 10.5 |
| AAGTATTACAACCACACACACACCTATATATTATAT [CACACA_site4158] | 10.6 |
| ATAAATATAACATATTGTACCCTTAAAAAGGAACAA [XGTACX_site352] | 9.5 |
| CACAAACAAAAACACACACACACACCGACAAAAATG [CACACA_site5362] | 10.6 |
| TAACCATACATACATACACACACACCCACATATATA [CACACA_site8951] | 10.3 |
